Screens as filed in PubChem.
Sm TGR block: qHTS Assay for the Inhibitors of Schistosoma Mansoni Peroxiredoxins; Schistosoma mansoni thioredoxin glutathione reductase (TGR), Q962Y6; purified TGR, DTNB reduction, TNB absorbance 405 nm; Potency, µM (series often up to 114 µM), for the others: at the highest dose activity change, negative = inhibition, most hits filed as inhibitors; hit rate 3% among 360,000; note: nearly all actives have a fitted effect of over 60% in size
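First, TGR (20 nM dispensed) and NADPH were mixed with compound. Second, a 15 min room-temperature incubation followed. Third, further NADPH and then DTNB were added to start the reaction. Finally, TNB absorbance was monitored kinetically.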
Tb PYK inh: qHTS of Trypanosoma Brucei Inhibitors; pyruvate kinase (Trypanosoma brucei), Q57TT1; TbPYK enzyme, Kinase-Glo Plus ATP luminescence, 45 min; Potency, µM (top dose mostly 76.8 µM), inactives show at the highest dose activity, negative = inhibition, actives largely listed as inhibitors; hit rate 0.12% among 410,000; AID 624173, 2012; note: nearly all actives have a fitted effect of over 50% in size
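T. brucei PYK with substrate was exposed to pin-transferred compounds across a concentration series, then started with 130 uM ADP (final). After 45 min at room temperature, Kinase-Glo Plus luminescence was read, normalized and curve-fitted.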
LmPK inhibitor: qHTS Assay for Inhibitors of Leishmania Mexicana Pyruvate Kinase (LmPK); hit rate 0.37% among 290,000; Potency, µM (titrated, usually from 57.5 µM), for the others: at the highest dose activity change, negative = inhibition, hits mostly inhibitors; purified LmPK, Kinase-Glo ATP luminescence, 1 h; Q27686
Target sequence (Q27686 whole entry, looked up): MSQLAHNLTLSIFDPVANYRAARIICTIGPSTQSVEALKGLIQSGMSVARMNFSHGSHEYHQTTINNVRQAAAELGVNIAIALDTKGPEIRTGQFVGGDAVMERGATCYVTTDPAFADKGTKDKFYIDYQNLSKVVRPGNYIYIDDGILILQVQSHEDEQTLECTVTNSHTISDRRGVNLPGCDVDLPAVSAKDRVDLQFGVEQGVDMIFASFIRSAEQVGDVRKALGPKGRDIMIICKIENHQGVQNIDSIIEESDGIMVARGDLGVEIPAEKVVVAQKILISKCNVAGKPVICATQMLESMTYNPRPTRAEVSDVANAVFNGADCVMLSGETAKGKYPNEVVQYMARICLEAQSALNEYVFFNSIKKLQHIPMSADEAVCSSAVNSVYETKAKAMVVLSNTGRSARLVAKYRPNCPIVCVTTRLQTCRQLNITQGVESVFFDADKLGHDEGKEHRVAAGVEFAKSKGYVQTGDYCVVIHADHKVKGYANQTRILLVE
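Purified LmPK (0.1 nM) with 0.5 mM PEP and 0.1 mM ADP in imidazole buffer pH 7.2 with MgCl2/KCl, 1 h at room temperature. ATP formed was read by luciferase luminescence and normalized to no-enzyme and uninhibited controls.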
RE007 growth inh: qHTS Assay for Inhibitors of the HIV-1 protein Vpr; S. pombe RE007 Vpr strain, BacTiter-Glo ATP luminescence, 24 h; Potency, µM (doses to about 92.2 µM), for inactives: at the top dose activity change, negative = less growth, usual class: inhibitors; hit rate 0.21% among 360,000; AID 651644, 2012; active = well fitted falling curve with a large enough effect; inconclusive = small, poorly fitted or top-dose-only effect; inactive = no such curve, though single readings can be large or run the other way; note: nearly all actives have a fitted effect of over 50% in size
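Fission yeast RE007 carrying one integrated HIV-1 vpr copy, seeded at OD 0.01 in PMG+AL medium with 23 nL pinned compound. Grown 24 h at 30 degrees; viability read by BacTiter-Glo luminescence after 5 min.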
FBPA Giardia inh: qHTS Assay for Inhibitors of Fructose-1,6-bisphosphate Aldolase from Giardia Lamblia; Potency, µM (doses to about 59.6 µM), without a hit: at the top dose activity, negative = inhibition, actives largely listed as inhibitors; A8B2U2; hit rate 0.71% among 290,000; purified Giardia FBPA; AID 2451, 2010; note: nearly all actives have a fitted effect of over 55% in size
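40 nM FBPA preincubated 10 min at RT with compound (up to 57.5 uM final), then substrate plus GAPDH/TPI/NAD/arsenate coupling and diaphorase/resazurin added. Fluorescence read after 20 min at RT, 525/598 nm.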
Starred values were filed as active, the others as inactive; ? = inconclusive; . = no result given; ! = not confirmed by another sample; [ ] = dose if it differs, or a comment. Most compounds without a hit are left out; they make up all but 3.3% or so of the library. Unless noted, calls come from the whole dose curve; as a rule, active = well fitted curve in the direction sought with a large enough effect; inconclusive = small, poorly fitted or top-dose-only effect, or another doubt; inactive = no such curve, though single readings can be large; an effect the other way counts as inactive or inconclusive. % is set by controls: 0 for no effect and ±100 for the full control effect; potency is the fitted concentration of half-maximal effect.

SMILES	Sm TGR block	Tb PYK inh	LmPK inhibitor	RE007 growth inh	FBPA Giardia inh
COCCCC1CCN(C(=O)C2CCC(=O)N(CCCc3ccccc3)C2)CC1 (configuration not stated)	.	-1.7%	.	-2.9%	.
CCc1ccc(NC(=O)C(=O)N/N=C(\C)CC(=O)Nc2ccccn2)cc1	0.1%	-10.5%	4.7%	-0.3%	-1.2%
O=C(CN1CCN(Cc2ccc(F)cc2Cl)C1=O)NCCc1ccccc1	0.0%	1.8%	12.0%	0.3%	0.4%
COc1ccc2nc3c(cc2c1)Cc1ccccc1-3	.	.	.	.	17.7µM*
CC(=O)c1cccc(NC2c3ncccc3C(=O)N2Cc2ccco2)c1 (configuration not stated)	?	-10.7%	-1.8%	3.7%	-6.7%
COc1ccc(N2C(=O)CC(N(CCc3ccccc3)C(=O)c3ccccc3)C2=O)cc1 (configuration not stated)	14.9%	-7.7%	0.4%	1.6%	-15.8%
COc1ccccc1N1CCN(CCCNC(=O)c2nnc(Cc3ccc(F)cc3Cl)o2)CC1	-3.3%	-1.2%	.	.	.
O=C(COc1ccc(Cl)cc1Cl)Nc1ccccn1	3.5%	?	5.01µM*	?	-7.8%
Cc1ccc(CS(=O)Cc2ccc(C(=O)NC3CCCC(C)C3C)o2)cc1 (configuration not stated)	35.5µM*	5.2%	-2.4%	2.0%	7.0%
CCCCCC(=O)N(O)C1CC(=O)N(c2ccccc2)C1=O (configuration not stated)	?	-14.9%	3.3%	10µM*	-2.6%
CC(=O)n1c(=O)c2ccccc2c(=O)n1-c1ccccc1	31.6µM*	-2.8%	-0.7%	3.4%	-20.1%
CCCCOc1ccc(C(=O)NC(=S)Nc2ccc(CN3CCOCC3)cc2)cc1	10.4%	-4.6%	-2.7%	16.6%	0.1%
COc1ccc(CN2CCNC(=O)C2CC(=O)NCc2cc(C)n(C)n2)c(F)c1 (configuration not stated)	20µM*	-2.7%	-7.8%	3.0%	-16.6%
CCCc1cc(=O)[nH]c(SCc2nc(-c3ccc(OCC)cc3)no2)n1	-2.0%	-4.8%	.	.	.
CCOC(=O)/C=C/C(=O)Nc1ccccc1-c1ccccc1NC(=O)/C=C/C(=O)OCC	12.6µM*	-12.1%	-0.3%	-21.3%	5.2%
CC1(C)CC(=O)C2=C(C1)OC(N)=C(C#N)C2c1ccc[nH]1 (configuration not stated)	17.8µM*	-1.3%	6.5%	-4.5%	-22.4%
O=C(Nc1nc2ccccc2s1)c1cnccn1	-5.7%	-16.3%	10µM*	-25.4%	5.9%
CCn1nc(C)cc1-c1nnc(Sc2ncc([N+](=O)[O-])s2)n1C	0.282µM*	-21.7%	0.7%	35.5µM*	-25.1%
CCn1c(-c2cc(-c3cc(C)ccc3C)nc3ccccc23)n[nH]c1=S	18.3%	-23.4%	0.6%	-5.9%	19.2%
CC[C@H](C(=O)[C@H](C)[C@H](O)[C@H](C)CCc1ccc(C)c(O)c1C(=O)O)[C@H]1O[C@](CC)([C@@H]2CC[C@@](O)(CC)[C@H](C)O2)C[C@H]1C	.	.	.	.	2.0%[21.7 µM]
C=Cn1c(P(=S)(N2CCOCC2)N2CCOCC2)cc2c1CCCC2	0.6%	0.9%	2.1%	6.7%	-0.3%
Cc1ccc(S(=O)(=O)O)c(C)c1N1CCCC1=O	-7.6%	0.0%	-2.4%	-19.6%	5.9%
COc1ccc(C(=O)N2c3nc(-c4ccco4)nn3C3(CCCCC3)[C@@H]3CCCC[C@@H]32)cc1OC	11.2µM*	?	.	.	.
COc1ccccc1C1C(C(=O)c2cc3ccccc3o2)=C(O)C(=O)N1CCN1CCOCC1 (configuration not stated)	39.8µM*	-6.6%	11.4%	-11.0%	-6.2%
CCOc1ccccc1Nc1cc(C)c2cccc(C)c2n1	14.9%	0.5%	-0.8%	-19.4%	20.3%
SMILES	Sm TGR block	Tb PYK inh	LmPK inhibitor	RE007 growth inh	FBPA Giardia inh
CCOC(=O)C1CCN(C(=O)CCc2ccc(S(=O)(=O)NC(C)C)cc2)CC1	0.4%	1.9%	0.0%	3.8%	-2.0%
C/C(=C\C1CCCCC1)C(NC(=O)c1ccc(C(F)(F)F)cc1)c1ccc(-c2ccccc2)cc1 (configuration not stated)	.	-6.1%	.	-2.9%	4.9%
Cc1cc(Cl)n2c(nc3cc(F)c(F)cc32)c1C#N	1.12µM*	-2.6%	3.1%	?	0.5%
Cc1nc2ccc(NC(=O)N(C(C)C)C(C)C)cc2s1	0.0%	-7.6%	-1.3%	-28.5%	-10.5%
Cc1ccc(OCC(=O)Nc2nnc(SCc3cc(=O)c4ccccc4[nH]3)s2)cc1	0.5%	28.2µM*	.	.	.
COc1ccc(Nc2nc(CC(C)=O)ns2)cc1OC	12.6µM*	-9.5%	-7.0%	0.0%	-4.9%
NS(=O)(=O)c1ccc(N2CCNCC2)cc1	.	-0.6%	-1.7%	-6.8%	1.6%
CN(C)c1cccc2c1c(NS(=O)(=O)c1cn(C)cn1)nn2C	50.1µM*	?	-4.3%	13.9%	.
Cc1ccc(N2CCN(C(=O)c3ccccc3NC(=O)C3CCCCC3C(=O)O)CC2)cc1 (configuration not stated)	-5.3%	-10.6%	-0.2%	-4.9%	4.3%
CCCCCC(O)CCCC(=O)O (configuration not stated)	.	6.5%	.	-5.3%[18.4 µM]	-3.4%
CN(/N=C/c1ccco1)C1=NS(=O)(=O)c2ccccc21	-0.4%	-5.4%	1.9%	12.0%	-0.4%
COc1cccc(-c2nc(CS(=O)CC(=O)NC3CCCC3)c(C)o2)c1 (configuration not stated)	?	5.9%	8.1%	-3.0%	7.7%
O=C(/C=C/c1ccc(Cl)cc1Cl)c1nc2ccccc2[nH]1	-17.0%	-5.5%	1.0%	7.94µM*	6.9%
COc1ccc(CNC(=O)CNC(c2ccccc2)c2ccccc2)cc1OC	-15.9%	1.0%	-6.4%	2.2%	4.4%
c1ccc(-c2nnsc2-c2ncc[nH]2)cc1	3.4%	-0.8%	0.8%	-9.8%	1.6%
CC[n+]1c(/C=C2\C=C(C)CC(C)C2)sc2ccccc21 (configuration not stated)	39.8µM*	-24.6%	-0.6%	-26.2%	-17.0%
COc1ccccc1OCc1nnc(SCC(=O)NCc2ccco2)n1Cc1ccco1	15.8µM*	-10.8%	4.8%	3.3%	-13.0%
CC(C)c1ccc2oc(-c3ccc(N)cc3)nc2c1	-9.5%	-2.9%	-14.1%	39.8µM*	-4.6%
N#CC1(c2ccccc2)CCCN1C(=O)c1ccc(Br)o1 (configuration not stated)	39.8µM*	-1.5%	4.5%	7.4%	5.0%
Cn1cccc1/C=C1/C(=O)NC(=S)N(Cc2ccc(F)cc2)C1=O	25.1µM*	?	-16.6%	-0.5%	-8.4%
Cc1cc(O)c(NC(=O)c2cccc([N+](=O)[O-])c2)cc1C	6.9%	0.8%	2.6%	-11.5%	0.2%
COCCn1c(SCC(=O)NC(C)c2ccccc2)nc2ccccc21 (configuration not stated)	-8.3%	-0.9%	-3.6%	1.0%	7.3%
COC(=O)c1ccc(CN2C(=O)c3ccccc3C2=O)o1	-6.6%	1.1%	-0.3%	11.5%	7.2%
